The list is not random: actives were taken first. Their share in the collection is about 3%.
BCR signal inh – chronic active BCR signaling inhibition; 340,000 compounds, 0.05% hits; ABC-DLBCL IkBa-CBG/CBR reporter, luminescence ratio, 4 h; Potency, µM (series often up to 46.1 µM), for inactives: top-dose activity change, negative = inhibition, hits mostly inhibitors; active means well fitted inhibition curve with a large enough effect in the signal ratio, with a control signal flat, not every such curve was filed as active; inconclusive means small, poorly fitted or top-dose-only effect, or effect the other way, or a change in a side signal; the % refers to the signal ratio;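 further: potency means the concentration at half of the fitted maximal effect; plate controls were basal doxycycline-induced cells for no effect and cells given 10 µM MG132 for full effect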
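Concentration-response series (up to 46 uM) were applied to TMD8 dual-reporter cells for 4 h at 37C with doxycycline. Green/red ratio, after filter-overlap correction, defined %Activity; red signal alone was normalised to basal cells and zero luminescence.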
KCNH2 WT inh – blocks the wildtype human KCNH2 potassium channel; Q12809; U2OS, BacMam KCNH2, thallium flux FluxOr; hits give low values; activity change, % at 1.84 µM; 340,000 compounds, 0.37% hits; AID 720551;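 active means maximum activity change below -70%; inconclusive means maximum activity change between -70% and -50%; inactive means maximum activity change above -50%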; further: on the % scale 0 is the no-effect control and ±100 the full control effect
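U2OS cells were transduced with wild-type KCNH2 virus (2.03 x 10^8 / mL) for 4 h at room temperature, then cultured overnight at 37 C. Thallium flux was read with FluxOr dye. Rate constants were normalized to DMSO controls.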
12-LOX inh – ALOX12 (human) lipoxygenase inhibition. purified 12hLO, xylenol orange hydroperoxide absorbance. Potency, µM (titrated, usually from 108 µM), inactives show at the highest dose activity change, negative = inhibition, usual class: inhibitors. 580,000 compounds, 1.1% hits. AID 1671190; active means well fitted inhibition curve with a large enough effect; inconclusive means small, poorly fitted or top-dose-only effect, or another doubt; inactive means no such curve, though single readings can be large or run the other way; further: potency means the concentration at half of the fitted maximal effect; on the % scale 0 is the no-effect control and ±100 the full control effect
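Hydroperoxide product was detected by ferrous iron/xylenol orange as the 573 to 405 nm absorbance ratio. Arachidonic acid at 40 uM (final) was turned over for 30 min at room temperature by 150 nM human 12hLO, pH 7.0 Hepes buffer, after 15 min compound preincubation.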
KCNH2 3.1 inh – KCNH2 3.1 (human) potassium channel inhibition; 340,000 compounds, 0.95% hits; U2OS KCNH2 3.1, thallium flux FluxOr; hits give low values; AID 720553; activity change, % (tested at about 1.8 µM);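 active means maximum activity change below -70%; inconclusive means maximum activity change from -70% to -50%; inactive means maximum activity change above -50%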;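 further: thallium influx rate constant from kinetic fluorescence after stimulation buffer; on the % scale 0 is the no-effect control and ±100 the full control effect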
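Measured as rate of thallium-driven FluxOr signal in transduced U2OS cells carrying the 3.1 channel, read kinetically for 2 min upon stimulation; values are rate constants scaled to DMSO control wells.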
LDHA inh – blocks human lactate dehydrogenase A. P00338. purified LDHA, NADH/diaphorase-resazurin fluorescence; hits give low values. activity change, % (values are at about 110 or 230 µM). 480,000 compounds, 0.15% hits; in the data active means activity change below about -30%; inconclusive means mostly about -25% to -30%;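 further: plate controls were DMSO wells for no effect and wells without enzyme for full effect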
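Enzyme activity of human lactate dehydrogenase 5 (2 nM; 0.06 mM NADH, 0.2 mM pyruvate, 5 min, RT) is measured via a resazurin/diaphorase fluorescence readout of residual NADH.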
ClpP mod – qHTS Assay for Activators of ClpP; ATP-dependent Clp protease proteolytic subunit (Bacillus subtilis (strain 168)), P80244; Potency, µM (titrated, usually from 57.5 µM), for inactives: at the highest dose activity change, negative = active; 340,000 compounds, 1.9% hits; purified B. subtilis ClpP, FRET peptide cleavage, 20 min; active means well fitted falling curve with a large enough effect; inconclusive means small, poorly fitted or top-dose-only effect; inactive means no such curve, though single readings can be large or run the other way; further: potency means the concentration at half of the fitted maximal effect; the source files actives as falling curves though it sought activators and does not explain the sign; nearly all actives have a fitted effect of over 65% in size
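FRET quenching reversal measured ClpP activation: 10 microg/mL B. subtilis ClpP at pH 8 with the FRET-FV decapeptide, read at 430 nm after 320 nm excitation. The 20-min minus 0-min signal was scaled between DMSO/no-enzyme wells and ADEP (5.8 microM final).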
* = called active by the depositor; ? = inconclusive; / = no result given; [ ] = remark or other dose.

SMILES	BCR signal inh	KCNH2 WT inh	12-LOX inh	KCNH2 3.1 inh	LDHA inh	ClpP mod
O=C(c1ccc(Cl)cc1)N1CC2(CCN(C3COC3)C2)Cc2ccccc21 (centres undefined)	/	/	39.8µM*	/	/	/
COc1ccc2c(C)c(CCC(=O)N3CCC(OCc4ccccc4)CC3)c(=O)oc2c1	/	/	-39.3%	/	11.7	/
Cc1cc(C)c2c(=N)c3ccccc3n(CCCCCCCCn3c4ccccc4c(=N)c4c(C)cc(C)nc43)c2n1	/	-1.2	?	-6.2	5.4	31.6µM*
CCOc1cc(-c2nnc(-c3ccco3)o2)cc(OCC)c1OCC	9.3%	3.6	0.0%	5.1	-1.8	22.4µM*
CN(C)CCN(C)C(=O)c1ccc(-c2ncc3cnc(-c4cccc(F)c4)cn23)cc1	/	/	-27.1%[176 µM]	/	/	/
CCCC(=O)N1CCN(c2ccc(NC(=O)c3cccs3)cc2)CC1	-16.7%	7.2	13.2%	4.4	-4.9	15.8µM*
COc1ccccc1CNC(=O)CS(=O)Cc1nc(-c2cccc(C)c2)oc1C (centres undefined)	/	/	13.6%	/	-2.2	/
O=C(CSC(=S)N1CCCC1)c1cc(Br)cc(Br)c1O	?	-5.5	14.1µM*	2.0	9.8	/
O=C(/C=C/c1ccccc1)NC(O)C(=O)c1ccccc1 (centres undefined)	/	/	?	/	-2.8	/
CC(C)c1ccc(CN2CCc3ncc(C(=O)Nc4ccccc4)n3CC2)cc1	/	/	3.9%[176 µM]	/	/	/
Cn1c(CC(=O)Nc2ccc(F)cc2)nnc1SCC(=O)c1ccc(C#N)cc1	/	/	?	/	-0.5	/
Cc1ccccc1C(=O)N1CCC2(CC1)NC(=O)N(c1cccc(F)c1)N2	/	/	1.78µM*	/	/	/
O=c1cc(CN(Cc2ccccc2)Cc2ccccc2)c2ccccc2o1	/	/	-3.5%	/	-11.5	-6.8%
Cc1cn2c(nc(=O)c3cccnc32)s1	7.2%	-16.9	1.5%	-4.8	-2.1	15.8µM*
Cc1ccc(N/N=C/c2ccncc2)cc1	?	/	?	-0.9	1.7	-1.9%
CC(=O)NC1C(=O)N(CCN2CCOCC2)c2ccc(Cl)cc21 (centres undefined)	1.0%	-2.1	39.8µM*	6.9	9.9	/
CC(O)Cn1c(N2CCN(c3ccccc3)CC2)nc2c1c(=O)[nH]c(=O)n2C (centres undefined)	/	/	-22.1%	/	-9.4	/
COc1cc(F)ccc1NS(=O)(=O)c1cc(C(=O)O)ccc1OC	/	/	?	/	-4.0	/
CCc1cccc2c(C(=O)CN3C(=O)CC4(CCCCC4)C3=O)c[nH]c12	/	/	?	/	1.3	/
CCOc1ccc(CNC(=O)CCS(=O)(=O)Cc2ccccc2C)cc1OC	?	0.5	-1.9%	7.6	-2.6	1.9%
CCCCCCC12C(=Cc3cc4c(cc31)OCCO4)c1cc(OC)c(OC)cc1C(CC(=O)O)N2C(=O)OC (centres undefined)	/	/	39.8µM*	/	/	/
O=C(O)c1ccc(NS(=O)(=O)c2cccc(C(=O)Nc3ccc(Br)cc3)c2)cc1	2.4%	-8.6	-21.8%	14.0	-4.6	0.9%
COc1ccc(CNc2ccnc(-c3ccc4c(c3)OCO4)n2)c(OC)c1	/	/	20µM*	/	/	/
O=C(NCCc1ccccc1)C1CCCN(S(=O)(=O)c2cccnc2)C1 (centres undefined)	6.0%	-253.9*	0.0%	11.7	-2.6	1.3%
O=[N+]([O-])c1cc(F)c2cccnc2c1O	15.8µM*	-1.7	-7.4%	-1.6	12.8	1.4%
SMILES	BCR signal inh	KCNH2 WT inh	12-LOX inh	KCNH2 3.1 inh	LDHA inh	ClpP mod
O=S(=O)(c1ccc(S(=O)(=O)N2CCN(C3CCCCC3)CC2)cc1)N1CCCCCC1	6.5%	-13.8	13.9%	-13.4	-0.8	0.1%
Cc1ccc(/C=C/C(=O)NCCCN2CCN(CCCNC(=O)/C=C/c3ccc(C)cc3)CC2)cc1	-0.2%	-119.1*	-14.6%	-121.8*	-5.1	-1.0%
Cc1nnnn1CCCN1C[C@H](NC(=O)CC2CCC2)[C@@H](C(C)C)C1	/	/	6.7%	/	/	/
Cc1ccc(Nc2nc(C(N)=O)c(NC(=O)c3ccccc3Br)s2)cc1	/	/	14.1µM*	/	10.0	1.0%
Cc1ccc(OCC(=O)N(Cc2ccc(N(C)C)cc2)C2CCS(=O)(=O)C2)cc1 (centres undefined)	-1.9%	-30.6	0.0%	-48.5	8.4	0.3%
Cc1nc2c(ccc3c(C)c(C)[nH]c32)s1	/	/	28.2µM*	/	6.0	/
CCCc1cc(=O)oc2cc(OCc3ccc(OC)cc3)c(Cl)cc12	-12.2%	-17.9	0.3%	-73.8*	-0.8	3.6%
CC(=O)Nc1cc(-c2ccc(C(=O)N3CCOCC3)cc2)cn2c(-c3ccc(C(C)=O)cc3)cnc12	/	/	5.1%	/	-0.7	-27.2%
C=CCc1ccccc1OCC(O)CN1CCN(c2ccc(OC)cc2)CC1 (centres undefined)	-0.3%	-32.4	0.0%	-14.6	5.6	-1.6%
COc1ccc(C2=Nn3c(nnc3-c3ccccc3OC)SC2)cc1OC1CCOC1 (centres undefined)	8.2µM*	/	-9.3%	/	1.8	/
O=C(O)CCC(=O)c1ccc(Cl)s1	/	/	?	/	10.2	/

Screening results (PubChem BioAssay)
